From PubChem BioAssay AID624404 (Broad Institute, 2012)
About 710 (39%) of roughly 1,800 compounds were called active. Roughly 28% stayed inconclusive and do not appear here. These entries were drawn from the full list. Measured potencies and affinities stand elsewhere. A number with no mark means an inactive call.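 Rule for the calls: active = luciferase signal rise whose fitted curve crosses a set activity limit at or below the top valid tested dose; inconclusive = flat fit with 30 to 70% rise, or poor fit; inactive = signal falling, flat within 30%, or crossing above top dose.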

Experiment: luciferase activators in glycosylation-insensitive reporter cells, dose response, counter-screen for N-linked glycosylation inhibitor project, D54 LucT cells, luminescence, cherry pick (AID 624404);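 note: 0% = median neutral control signal and 100% = twice that signal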
Details: D54 LucT luciferase reporter counterscreen, 24 h; series mostly up to 19.5 µM; activity increase (luciferase signal): at the top concentration

| SMILES | activity increase (luciferase signal) [%] |
| --- | --- |
| CCOc1cc(/C=C/C(=O)c2ccc(C)cc2)ccc1OCC(=O)N(C)C | 47.5 |
| O=C(Nc1cccc(-n2cnnn2)c1)c1cc(Cl)ccc1Cl | 19.6 |
| c1ccc(CN2CCC(Nc3nc(-c4cccnc4)nc4ccccc34)CC2)cc1 | -28.2 |
| COc1ccc(N2CC(C(=O)Nc3cc(C(F)(F)F)ccc3N3CCCC3)CC2=O)c(OC)c1 (stereo unspecified) | 11.6 |
| Cn1nc(-c2ccc(N3CCOCC3)c(NS(=O)(=O)c3ccccc3)c2)c2ccccc2c1=O | 31.8 |
| CCc1ccc(N2CC(C(=O)Nc3ccccc3N3CCCC3)CC2=O)cc1 (stereo unspecified) | 18.3 |
| COc1ccc2nc3n(c(=O)c2c1)-c1cc2ccccc2cc1C(=O)NC3Cc1ccccc1 (stereo unspecified) | -29.2 |
| COc1cccc(/C=N/NC(=O)c2[nH]nc3c2CCc2ccccc2-3)c1 | 19.5 |
| Cc1ccc(C(c2cc(Cl)c3cccnc3c2O)N2CCN(C)CC2)cc1 (stereo unspecified) | -2.86 |
| Cc1nc2c3cc(F)ccc3n(CCN3CCCCC3)c2s1 | 14.4 |
| COc1ccc(F)cc1C1=CC(=O)C[C@H](c2ccc3c(c2)OCO3)C1 | 32.4 |
| CN1C/C(=C\c2ccc(N3CCOCC3)cc2)C(=O)/C(=C/c2ccc(N3CCOCC3)cc2)C1 | -37.8 |
| COc1cc(-c2nc(-c3ccccc3)c(-c3cccs3)[nH]2)cc(OC)c1O | 26.6 |
| Cc1noc(C)c1COc1ccccc1C(=O)N1CCN(c2cccc(C(F)(F)F)c2)CC1 | 25.9 |
| CN(C)c1ccc(/C=C/c2cc[n+](C)c3ccccc23)cc1 | -17.1 |
| COc1ccc(C2C(C(=O)Nc3cc(OC)c(OC)c(OC)c3)c3ccccc3C(=O)N2C)cc1 (stereo unspecified) | -0.8 |
| Cn1cc(/C=N/n2cnc3scc(-c4ccc(Cl)cc4)c3c2=O)c2ccccc21 | -4.96 |
| Cc1[nH][nH]c(=O)c1C(c1ccc(-c2ccc(Cl)c(Cl)c2)o1)c1c(C)[nH][nH]c1=O | 11 |
| COc1cccc(OCC(O)CN2CCN(CCN3C(=O)c4cccc5cccc(c45)C3=O)CC2)c1 (stereo unspecified) | 1.12 |
| Cc1ccccc1OCC(O)CN1CCN(CCN2C(=O)c3cccc4cccc(c34)C2=O)CC1 (stereo unspecified) | -2.69 |
| CC(C)CCN(C(=O)Cc1ccc(Cl)c(Cl)c1)c1c(N)n(Cc2ccccc2)c(=O)[nH]c1=O | 6.92 |
| CCN(CC)c1ccc(/C=C/c2cccc[n+]2C)c(OC)c1 | -53.2 |
| O=C(Cn1cnc2c(NCc3ccccc3)ncnc21)NCc1ccccc1 | 38.4 |
| COc1ccc(Nc2nc(N3CCCC3)nc3ccccc23)c(OC)c1 | -0.901 |
| CC(=O)c1ccc(Nc2c3c(nc4ccccc24)CCCC3)cc1 | 32.1 |
| CCOc1ccccc1C1CC(=O)Nc2cc3c(cc21)OCO3 (stereo unspecified) | 35.4 |

| SMILES | activity increase (luciferase signal) [%] |
| --- | --- |
| Cc1ccc(C)c(N2CCN(c3cnn(-c4nc5ccccc5s4)c(=O)c3Cl)CC2)c1 | 36.1 |
| CC(C)(C)c1ccc(C(=O)O/N=C(\N)Cc2cccs2)cc1 | 40.3 |
| O=C(CCl)Nc1cn(-c2ccccc2)nc1-c1ccc(F)cc1 | -69.3 |
| CC1=CC(C)[C@H](/C=N/n2c(=O)[nH]c3c([nH]c4ccc(Br)cc43)c2=O)C(C)C1 (stereo partly specified) | 9.8 |
| COc1ccc(-c2nn(C)c(=O)c3ccccc23)cc1NS(C)(=O)=O | 57.1 |
| CC=Cc1cc2c(c(=O)o1)C(=O)C(O)C(C)O2 (stereo unspecified) | 40.1 |
| Cc1ccc(OCCOC(=O)c2c(-c3ccccc3)noc2C)cc1 | 13.6 |
| Cc1noc(C)c1COc1ccc(C(=O)NNC(=O)c2ccccc2F)cc1 | 70.6 |
| N#CCC(CNc1ncc(C(F)(F)F)cc1Cl)OC(=O)c1ccc(Cl)cc1Cl (stereo unspecified) | 13.4 |
| C/C(=N/NC(=O)c1cccs1)c1ccc(NC(=O)COc2ccc(Cl)cc2Cl)cc1 | 13.5 |
| CCOc1ccc(Br)cc1C1=NN(C(C)=O)C(c2ccc([N+](=O)[O-])s2)O1 (stereo unspecified) | 30 |
| COc1ccc(S(=O)(=O)Nc2cc3c(cc2C(C)=O)OCO3)cc1 | 40.6 |
| CN(C)S(=O)(=O)c1ccc(N2CCCC2)c(C(=O)Nc2cccc(F)c2)c1 | 17.2 |
| O=C(Nc1cccc(F)c1)c1cc(S(=O)(=O)N2CCOCC2)ccc1N1CCCC1 | 5.41 |
| CN(C)S(=O)(=O)c1ccc(N2CCCC2)c(C(=O)Nc2ccccc2)c1 | 4.45 |
| CC1=C(n2ccnc2)CCC1=O | 20.5 |
| O=C1CC(c2ccccc2F)c2cc3c(cc2N1)CCC3 (stereo unspecified) | 32.1 |
| CC(C)(C)c1nnc2sc(SCC(=O)c3ccc4c(c3)OCCO4)nn2c1=O | -0.962 |
| CN(C)CCc1cc2c(c3c1ccc1ccccc13)OCO2 | -9.59 |
| COc1ccccc1C1CC(=O)Nc2cc3c(cc21)OCCO3 (stereo unspecified) | 7.01 |
| COC(=O)c1sc(N)c(C(=O)OC)c1COC(=O)c1c(C)noc1C | 41.7 |
| Cc1[nH]c2ccc(C(=O)OC(C)C(=O)NCc3ccccc3)cc2c1C (stereo unspecified) | 20.7 |
| COc1cccc(-c2nc(N3CCN(C)CC3)c3ccccc3n2)c1O | 30.5 |
| O=C(CNc1cccc2ccccc12)N/N=C/C(Br)=C/c1ccccc1 | 33.3 |
| O=C(N/N=C/C(Br)=C/c1ccccc1)c1cc(-c2ccco2)[nH]n1 | 31.3 |
